Unmarked numbers belong to inactive results. Records with an inconclusive call do not appear. Where a call stands in place of a potency, no number is given. Activity calls are given as the source filed them. Unless noted, the call rests on the fitted dose curve; in most records, active means well fitted curve in the direction sought with a large enough effect in the repeat runs; inconclusive means weak or mixed curves; inactive means no such curve, though single readings can be large; an effect the other way counts as inactive or inconclusive.
Legend:
[1] = biological target: Thyrotropin-releasing hormone receptor (Homo sapiens) (UniProt P34981); assay: qHTS assay to identify small molecule agonists of the thyrotropin-releasing hormone receptor (TRHR) signaling pathway (AID 1346891; calls by dose curve;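 further: HEK293 cells expressing TRHR with calcium dye readout; series mostly up to about 58 µM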)
In short: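 Overnight-plated (18 h, 37 °C, 5% CO2) TRHR-Hek293 cells; 2 h calcium dye at 37 °C; compound in DMSO; 3-min kinetic fluorescence read.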

[2] = Human pregnane X receptor (PXR) small molecule agonists, qHTS cell viability counter screen (AID 1346977); further: nearly all actives have a fitted effect of over 50% in size
In short: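 After a 5hr pre-incubation, PXR-Luc HepG2 cells received compounds plus positive control in DMSO and were kept 24hr at 37C. Cell viability was quantified by fluorescence from CellTiter-Fluor added for the final hour.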

[3] = Caspase-3/7 induction in HepG2 cells by small molecules, qHTS assay (AID 1346978); further: nearly all actives have a fitted effect of over 15% in size
In short: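 Wild-type HepG2 cells (2,000/well) were settled 5 h at 37 C, 5% CO2, then exposed to compounds in DMSO for 17 h. Caspase-3/7 activity was read by luminescence 30 min after adding Caspase-Glo 3/7 reagent at room temperature.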

[4] = Caspase-3/7 induction in CHO-K1 cells by small molecules, qHTS cell viability counter screen (AID 1346979); further: nearly all actives have a fitted effect of over 35% in size
In short: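 Multiplexed with Caspase-Glo 3/7 in CHO-K1 cells, this counter screen added CellTiter-Fluor after 16hr of compound exposure and recorded fluorescence 1hr later.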

[5] = Caspase-3/7 induction in CHO-K1 cells by small molecules, qHTS assay (AID 1346980); further: nearly all actives have a fitted effect of over 15% in size
In short: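 Wild-type cells were seeded at 1,500 per well and settled 5 hr at 37 C, 5% CO2, then exposed to DMSO-dissolved compounds for 17 hr. Caspase-Glo 3/7 reagent was added, and luminescence was read after 30min at room temperature.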

[6] = Caspase-3/7 induction in HepG2 cells by small molecules, qHTS cell viability counter screen (AID 1346981); further: series mostly up to about 92 µM; nearly all actives have a fitted effect of over 30% in size
In short: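 CellTiter-Fluor fluorescence measured viability in the same wells used for Caspase-Glo 3/7. HepG2 (wild type) at 2,000 cells/well were pre-incubated 5 hr, dosed, and given reagent at 16 hr, with 1 hr further at 37C.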

[7] = biological target: Nuclear receptor subfamily 1 group I member 2 (Homo sapiens) (UniProt O75469); assay: Human pregnane X receptor (PXR) small molecule agonists, qHTS assay (AID 1346982); further: nearly all actives have a fitted effect of over 35% in size; further: potency means the concentration at half of the fitted maximal effect
In short: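 Agonist mode: luminescence from ONE-Glo after 24 h compound exposure at 37C in HepG2 cells carrying hPXR-responsive CYP3A4 luciferase, plated in charcoal-stripped serum medium 5 h beforehand.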

[8] = biological target: Nuclear receptor subfamily 1 group I member 2 (Rattus norvegicus) (UniProt Q9R1A7); assay: Rat pregnane X receptor (rPXR) activation by small molecules, qHTS assay (AID 1346983); settings: rPXR luciferase reporter cells, One-Glo luminescence, 24 h; max activation: hits give high values; further: nearly all actives have a fitted effect of over 20% in size
In short: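 Cell-based rPXR luciferase reporter assay, 2,000 cells per well, rested 5hr at 37 C before compound addition in DMSO, then 24 hr at 37 C. One-Glo reagent was added and luminescence read after 30 min at room temperature.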

[9] = biological target: Nuclear receptor subfamily 1 group I member 2 (Homo sapiens) (UniProt O75469); assay: CYP3A4 induction through human pregnane X receptor (PXR) by small molecules, qHTS assay (AID 1346984); further: nearly all actives have a fitted effect of over 40% in size
In short: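 Read-out is luminescence after One-Glo addition, following a 3 hr, 37C incubation with Luciferin-IPA CYP3A4 substrate (3uM final). Before that, compounds were on DPX-2 cells (HepG2 co-transfected with PXR element plus CYP3A4-promoter luciferase) for 24 hr at 37C.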

[10] = biological target: Nuclear receptor subfamily 1 group I member 2 (Homo sapiens) (UniProt O75469); assay: Human pregnane X receptor (PXR) activation by small molecules, qHTS assay (AID 1346985); further: nearly all actives have a fitted effect of over 40% in size
In short: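 DPX-2 cells (HepG2 co-transfected with a PXR response element and a CYP3A4-promoter luciferase construct) were seeded at 2,000 per well, rested 5 hr at 37C, then exposed to DMSO-dissolved compounds for 24 hr. Activation was read as luciferase luminescence.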

Thyrotropin-releasing hormone receptor (Homo sapiens), sequence (P34981 whole entry, looked up): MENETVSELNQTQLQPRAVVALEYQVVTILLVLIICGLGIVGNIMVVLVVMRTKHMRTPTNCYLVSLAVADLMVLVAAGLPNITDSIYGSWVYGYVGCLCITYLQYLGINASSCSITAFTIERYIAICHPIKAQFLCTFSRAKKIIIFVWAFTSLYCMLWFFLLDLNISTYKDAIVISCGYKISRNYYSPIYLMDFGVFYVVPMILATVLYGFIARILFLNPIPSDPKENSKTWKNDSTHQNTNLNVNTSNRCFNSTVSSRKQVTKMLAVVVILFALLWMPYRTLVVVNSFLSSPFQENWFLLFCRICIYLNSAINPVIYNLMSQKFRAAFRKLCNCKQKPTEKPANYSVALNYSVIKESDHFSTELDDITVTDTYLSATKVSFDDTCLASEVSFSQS
Nuclear receptor subfamily 1 group I member 2 (Homo sapiens), sequence (O75469 whole entry, looked up): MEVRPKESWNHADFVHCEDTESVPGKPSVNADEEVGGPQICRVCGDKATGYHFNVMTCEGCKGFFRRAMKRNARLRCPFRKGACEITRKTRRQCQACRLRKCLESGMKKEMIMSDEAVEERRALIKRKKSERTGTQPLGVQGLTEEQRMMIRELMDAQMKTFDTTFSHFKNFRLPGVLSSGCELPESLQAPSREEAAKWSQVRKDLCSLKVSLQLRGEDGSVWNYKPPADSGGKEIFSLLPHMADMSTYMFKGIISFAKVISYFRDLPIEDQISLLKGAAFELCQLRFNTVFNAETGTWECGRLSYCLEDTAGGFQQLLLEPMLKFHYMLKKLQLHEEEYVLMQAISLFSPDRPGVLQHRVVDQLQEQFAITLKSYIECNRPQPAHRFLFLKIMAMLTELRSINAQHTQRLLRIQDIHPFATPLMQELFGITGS
Nuclear receptor subfamily 1 group I member 2 (Rattus norvegicus), sequence (Q9R1A7 whole entry, looked up): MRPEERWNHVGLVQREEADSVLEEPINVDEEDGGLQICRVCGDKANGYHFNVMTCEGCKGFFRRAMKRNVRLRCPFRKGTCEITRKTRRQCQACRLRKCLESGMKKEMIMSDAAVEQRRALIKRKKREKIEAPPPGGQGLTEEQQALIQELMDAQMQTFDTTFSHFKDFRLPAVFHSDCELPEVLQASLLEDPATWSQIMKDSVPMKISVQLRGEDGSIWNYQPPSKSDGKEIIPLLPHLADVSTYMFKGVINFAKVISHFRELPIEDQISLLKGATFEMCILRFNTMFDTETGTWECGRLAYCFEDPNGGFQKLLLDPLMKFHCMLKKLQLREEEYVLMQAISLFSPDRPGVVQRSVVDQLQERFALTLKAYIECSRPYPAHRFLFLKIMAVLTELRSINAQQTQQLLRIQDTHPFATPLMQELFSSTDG

| SMILES | outcome [1] | Potency [2] | outcome [3] | Potency [4] | outcome [5] | outcome [6] | Potency [7] | max activation [8] [%] | Potency [9] | Potency [10] |
| --- | --- | --- | --- | --- | --- | --- | --- | --- | --- | --- |
| Cc1c(F)cc2c(=O)c(C(=O)O)cn3c2c1CCC3C (centres undefined) | inactive | inactive | inactive | inactive | inactive | inactive | inactive | – | – | – |
| CCCCC1CCCCC(=O)O1 (centres undefined) | inactive | inactive | inactive | inactive | inactive | inactive | inactive | – | – | – |
| CC/C=C\C#N | inactive | inactive | inactive | inactive | inactive | inactive | inactive | – | – | – |
| N#CCN(CC#N)CCN(CC#N)CC#N | inactive | inactive | inactive | inactive | inactive | inactive | inactive | – | – | – |
| Cc1ccccc1Br | inactive | inactive | inactive | inactive | inactive | inactive | inactive | – | – | – |
| CN1[C@@H]2CC[C@H]1CC(NC(=O)n1c(=O)[nH]c3ccccc31)C2 (some centres undefined) | inactive | inactive | inactive | inactive | inactive | inactive | inactive | – | – | – |
| C1C2OC2C2C1C1CC2C2OC12 (centres undefined) | inactive | inactive | inactive | inactive | inactive | inactive | inactive | – | – | – |
| c1ccc(CCCc2ccccn2)cc1 | inactive | inactive | inactive | inactive | inactive | inactive | 34.4 µM (active) | – | – | – |
| CCCCCCCCCCC1CO1 (centres undefined) | inactive | inactive | inactive | inactive | inactive | inactive | inactive | – | – | – |
| Cc1nccn1CC1CCc2c(c3ccccc3n2C)C1=O (centres undefined) | inactive | inactive | inactive | inactive | inactive | inactive | inactive | – | – | – |
| CC(C)=CC(=O)O | inactive | inactive | inactive | inactive | inactive | inactive | inactive | – | – | – |
| CCC(=O)c1cccc(Cl)c1 | inactive | inactive | inactive | inactive | inactive | inactive | inactive | – | – | – |
| CC1=CCC2C(C1)C2(C)C (centres undefined) | inactive | inactive | inactive | inactive | inactive | inactive | 48.6 µM (active) | – | – | – |
| CC(C)(O)C(=O)c1ccc(OCCO)cc1 | inactive | inactive | inactive | inactive | inactive | inactive | inactive | – | – | – |
| CC(=O)NC(Cc1ccccc1)C(=O)O (centres undefined) | inactive | inactive | inactive | inactive | inactive | inactive | inactive | – | – | – |
| CCCc1ccccc1O | inactive | inactive | inactive | inactive | inactive | – | inactive | – | – | – |
| COc1cc(O)cc(O)c1 | inactive | inactive | inactive | inactive | inactive | inactive | – | -1.94 | inactive | inactive |
| O=C(O)/C=C/c1ccc(/C=C/C(=O)O)cc1 | inactive | inactive | inactive | inactive | inactive | inactive | inactive | – | – | – |
| COc1ccc2cc(C=O)ccc2c1 | inactive | inactive | inactive | inactive | inactive | – | inactive | – | – | – |
| NCCNC(=O)c1ccc(Cl)cn1 | inactive | inactive | inactive | inactive | inactive | inactive | inactive | -1.85 | inactive | inactive |
| CCC(=O)Nc1cccc(N)c1 | inactive | inactive | inactive | inactive | inactive | inactive | inactive | – | – | – |
| CCOC(=O)[C@H](CCc1ccccc1)N[C@@H](C)C(=O)N1CCC[C@H]1C(=O)O | inactive | inactive | inactive | inactive | inactive | inactive | – | -3.1 | – | – |
| O=C(O)c1cccc(C(=O)O)n1 | inactive | inactive | inactive | inactive | inactive | – | inactive | – | – | – |
| CC1CCN(CCCC(=O)c2ccc(F)cc2)CC1 | inactive | inactive | inactive | inactive | inactive | inactive | inactive | -4.88 | inactive | inactive |
| CCCCCCCCCCCl | inactive | inactive | inactive | inactive | inactive | – | inactive | – | – | – |
